The record followed here is PubChem BioAssay AID2751 (The Scripps Research Institute Molecular Screening Center, 2010).

In all, about 320,000 compounds went through this assay and about 2,200 (0.69%) were called active. Many of the other results were omitted from the sample, so actives are more common in it than they were. Values without a mark were called inactive. No stated cut-off is given here; in the data, active means inhibition above about 43%; inactive means the rest.

In the experiment the target is Prolyl endopeptidase-like (Homo sapiens) (UniProt Q4J6C6). The experiment is described as follows: human PREPL activity-probe blockers – biochemical, fluorescence polarization, primary screen (AID 2751).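 Further: 0% = enzyme with DMSO and 100% = wells lacking enzyme.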 The settings on record: recombinant PREPL, fluorescence polarization activity-based probe; at 5.96 µM; stronger effect = higher value. In general terms: Fluorescence polarisation rises when a labelled molecule tumbles more slowly, as on binding a larger partner.
Prolyl endopeptidase-like (Homo sapiens), sequence (Q4J6C6 whole entry, looked up): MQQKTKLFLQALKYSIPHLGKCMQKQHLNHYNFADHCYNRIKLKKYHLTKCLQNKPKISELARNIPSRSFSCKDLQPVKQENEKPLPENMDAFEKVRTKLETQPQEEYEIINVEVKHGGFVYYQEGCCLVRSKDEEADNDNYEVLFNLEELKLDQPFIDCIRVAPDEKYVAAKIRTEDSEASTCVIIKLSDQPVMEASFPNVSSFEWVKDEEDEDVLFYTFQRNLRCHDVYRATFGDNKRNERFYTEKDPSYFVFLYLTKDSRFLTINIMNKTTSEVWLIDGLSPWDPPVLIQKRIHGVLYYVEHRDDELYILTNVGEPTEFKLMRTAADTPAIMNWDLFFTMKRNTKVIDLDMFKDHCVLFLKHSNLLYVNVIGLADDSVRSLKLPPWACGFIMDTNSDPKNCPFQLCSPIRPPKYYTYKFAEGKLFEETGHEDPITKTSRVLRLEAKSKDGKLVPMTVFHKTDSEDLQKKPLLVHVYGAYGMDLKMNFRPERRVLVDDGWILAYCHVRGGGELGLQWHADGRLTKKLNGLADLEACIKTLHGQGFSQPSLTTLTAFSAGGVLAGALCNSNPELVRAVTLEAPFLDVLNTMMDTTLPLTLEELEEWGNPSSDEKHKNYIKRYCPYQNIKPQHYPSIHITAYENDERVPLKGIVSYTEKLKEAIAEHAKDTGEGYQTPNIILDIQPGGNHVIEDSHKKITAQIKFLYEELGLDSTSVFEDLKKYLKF
What is called inhibition is the relative decrease from the control value, in per cent. Consider `CC(OC(=O)/C=C/c1ccccc1)C(=O)NC1CCCCC1C` (configuration not stated), for which the inhibition is -7.55%.

Consider `C[C@@H](CN1CCC[C@H]1CN1C(N)=NC[C@@H]1Cc1ccccc1)N1C[C@@H](Cc2ccccc2)N(CCCC2CCCC2)C1=N`, for which the inhibition was 54.6% (active).

Take `CCCCN(C(=O)c1ccc(C)o1)c1c(N)n(CCCC)c(=O)[nH]c1=O`: the inhibition was -0.55%.

Consider `CS(=O)(=O)N(CC(=O)N1CCOCC1)c1cccc(Cl)c1Cl`, for which the inhibition is 1.45%.

As for `Cc1noc(C)c1COC(=O)c1cc2ccccc2cc1O`, the inhibition is 3.42%.

Turning to `Nc1ccc(Nc2ccccc2)cc1`, the inhibition is 94.7% (active).

For the compound `CCN1CC(CN(C)Cc2nc(-c3ccc(Cl)cc3)no2)CC1=O` (configuration not stated), the inhibition was 18.3%.

For `COc1ccc2c(c1)CCNC2Cc1ccc(OC)c(O)c1` (configuration not stated), the inhibition is 11.1%.

With `COc1ccc(-c2cc(C(=O)Nc3ccccc3O)c3ccccc3n2)cc1`, the inhibition was 15.1%.

As for `CN(C)c1ccc(C(CNC(=O)c2ccc(F)cc2)c2c[nH]c3ccccc23)cc1` (configuration not stated), the inhibition was 55.9% (active).

As to `CC1CCC2(CC1)NC(=O)N(CC(=O)c1ccc3c(c1)OCO3)C2=O` (configuration not stated), the inhibition was 11.2%.

Turning to `Cc1ccc(C2CC(c3cccc(C)c3)n3nc(N)nc3N2)cc1` (configuration not stated), the inhibition was 54.5% (active).

For `O=S(=O)(O)CCN1CCOCC1`, the inhibition is 25.7%.

As to `O=C(O)CSCc1ccc(C(=O)O)o1`, the inhibition is 7.09%.

Consider `Cc1ccc(C)c(OCC(=O)N2CCN(C(=O)c3ccco3)CC2)c1`, for which the inhibition was 1.04%.

On to `CC(C)n1cnc2c(NCc3ccccc3)cc(OCC3CCN(C)CC3)cc21`, for which the inhibition is 83.8% (active).

Consider `COc1ccc(CNc2ncnc3ccccc23)cc1`, for which the inhibition is -16.5%.

Take `O=C1c2ccccc2C(=O)c2c1cccc2N1CCN(C/C=C/c2ccccc2)CC1`: the inhibition is 87.2% (active).

On to `COc1cc(C)cc(CN2CCC(Cc3ccccc3)CC2)c1O`, for which the inhibition was -5.3%.

Consider `O=C(CN1C(=O)NC2(CCCCC2)C1=O)NCCc1c[nH]c2ccccc12`, for which the inhibition is 6.75%.

As to `CCCCN1C(N)=NC[C@@H]1Cc1ccccc1`, the inhibition was 17.4%.

Consider `CCN(Cc1ccccc1)C(=O)CN1C(=S)NC(C)(C)CC1C` (configuration not stated), for which the inhibition is -2.69%.

For the compound `O=S(=O)(NCC1CC1)c1ccc(F)c(Cl)c1`, the inhibition was -5.91%.

`CN(C(=O)CC1C(=O)NCCN1Cc1ccc2ccccc2c1)C1CCOCC1` (configuration not stated): the inhibition is 15.8%.

For the compound `CCN(CC(=O)Nc1c(F)cccc1F)C(=O)c1cnc(C)cn1`, the inhibition was 3.72%.

With `CCc1nc(NCCO)c(C#N)c2c1CCCC2`, the inhibition was 7.84%.

With `CCCn1c(SCC(=O)Nc2ccc(C)c(S(=O)(=O)N3CCOCC3)c2)n[nH]c1=O`, the inhibition is 3.91%.

Turning to `CCCC(CCC(=O)OC)(C(=O)OCC)c1csc(N)n1` (configuration not stated), the inhibition is 2.3%.

Consider `CC(C)CCNc1nc(N2CCCC2)c2c(c1C#N)CCN(C)C2`, for which the inhibition was 55.6% (active).

Consider `O=C(CN1CCOCC1)Nc1c2c(nc3c1CCC3)CCC2`, for which the inhibition is -8.04%.

Regarding `Cc1cc(OC(C)C(=O)NC2CC(C)(C)NC(C)(C)C2)c2c(C)cc(=O)oc2c1` (configuration not stated), the inhibition is 2.31%.

On to `CCN1C(=O)c2cccc3c(S(=O)(=O)Nc4ccccc4O)ccc1c23`, for which the inhibition is 4.31%.

As to `CCc1cc(=O)oc2cc(C)cc(OCC(=O)N3CCC[C@@H]3C(=O)O)c12`, the inhibition was -4.62%.

Regarding `O=C(NCC(=O)N1CCN(c2ccccc2F)CC1)c1cccs1`, the inhibition was 3.72%.

With `Cc1ccc(N2CCN(C3=NC(=O)/C(=C\c4cccs4)S3)CC2)cc1`, the inhibition was 53% (active).

In the case of `O=C(c1cccc(F)c1)N1CCN(c2ccc([N+](=O)[O-])c(N3CCCCC3)c2)CC1`, the inhibition was 16.6%.

Turning to `COc1ccc(Cl)cc1NC(=O)CN1CCN(C(=O)N2CCOCC2)CC1`, the inhibition is -6.54%.

Consider `CN(C)c1nccc(NCc2ccccc2)c1C#N`, for which the inhibition is 3.08%.

With `O=C(Nc1ccc(Cl)cc1)N1CCc2[nH]c3ccccc3c2C1`, the inhibition is 14.6%.

Regarding `CN1CCC(OC(=O)COc2ccc(Cl)cc2Cl)CC1`, the inhibition was -6%.

As to `O=S(=O)(O)Oc1c[nH]c2ccccc12`, the inhibition is 44.5% (active).

Consider `COc1ccc(OC)c(CN2CCN(C(=O)CNC(=O)c3cc(C)cc(C)c3)CC2)c1`, for which the inhibition was 5.26%.

Turning to `COc1ccc2cc(C(=O)C3CCCN(C(=O)c4sc(C)nc4C)C3)ccc2c1` (configuration not stated), the inhibition is 47.9% (active).

With `CC(=O)Nc1ccc(S(=O)(=O)Nc2ccc(N3CCCCC3)cc2)cc1`, the inhibition is 59.6% (active).

For the compound `O=C(Nc1cccc(S(=O)(=O)N2CCOCC2)c1)C12CC3CC(CC(C3)C1)C2`, the inhibition was 12.3%.

On to `Nc1ccc(-c2nnc(-c3ccccc3)o2)cc1`, for which the inhibition is 2.86%.

`O=C(Nc1ccc(F)cc1)N1CCN(c2ccc(F)cc2)CC1`: the inhibition is 15.1%.

As to `CCOc1ccccc1C1CC(c2ccc(Cl)cc2)Nc2nc(N)nn21` (configuration not stated), the inhibition was 24.3%.

On to `O=C(Nc1ccc2c(c1)OCCO2)C1CCCC1`, for which the inhibition was 0.16%.

`CCN(CC)CC(=O)Nc1sc2c(c1C(=O)c1ccccc1C)CCC2`: the inhibition was 5.23%.

For `Cn1c(CCN2CCCC2)nc2cc(NS(=O)(=O)c3ccccc3)ccc21`, the inhibition was -19%.

On to `NS(=O)(=O)c1ccc(CNC(=O)c2ccc(Cl)cc2[N+](=O)[O-])cc1`, for which the inhibition was 13.1%.

Regarding `Oc1ccccc1-c1cc(-c2ccc(Cl)cc2)n[nH]1`, the inhibition was -35.8%.

As for `C[C@H](NC(=O)c1ccccc1)C(=O)OCC(=O)c1c[nH]c2ccccc12`, the inhibition was -2.69%.

Regarding `Cc1ccc(Cl)c(OCC(=O)N(C)CC(=O)Nc2ccc(N3CCOCC3)cc2)c1`, the inhibition is -6.09%.

For `CC(C)N(Cc1ccccc1)C(=O)COC(=O)c1cnccn1`, the inhibition was -8.35%.

With `Cn1c(CC2Sc3ccccc3NC2=O)nnc1SCC(=O)c1ccc(Cl)cc1` (configuration not stated), the inhibition is -2.92%.
